Reference: PubChem BioAssay (Tox21)
Results filed as inconclusive are left out. Calls of active or inactive are those of the source. Unless noted, the call rests on the fitted dose curve; in most records, active means well fitted curve in the direction sought with a large enough effect in the repeat runs; inconclusive means weak or mixed curves; inactive means no such curve, though single readings can be large; an effect the other way counts as inactive or inconclusive.

Assays:
[1] = qHTS assay to identify small molecule agonists of the sonic hedgehog signaling (Shh) pathway - cell viability counter screen (AID 1259366); further: nearly all actives have a fitted effect of over 50% in size
In short: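 NIH/3T3-derived Gli1-Luc reporter cells, 2,000 per well, received compound after 4 h and were treated about 23 h at 37C. Viability measured in the same wells by CellTiter-Fluor fluorescence after 1 h.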

[2] = qHTS assay to identify small molecule antagonists of the sonic hedgehog signaling (Shh) pathway - cell viability counter screen (AID 1259367); further: nearly all actives have a fitted effect of over 55% in size
In short: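 Using CellTiter-Fluor, viability of Gli1-Luc reporter 3T3 cells is read by fluorescence in the wells used for the Shh luciferase assay. Treatment lasts 23 hr with conditioned medium, then reagent 1 hr at 37C.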

[3] = qHTS assay to identify small molecule agonists of the sonic hedgehog signaling (Shh) pathway (AID 1259368; calls by dose curve;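 further: NIH/3T3-derived 3T3Gli1-Luc cells carrying a stable Gli1-driven firefly luciferase reporter; series mostly up to about 92 µM; nearly all actives have a fitted effect of over 15% in size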)
In short: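 Mouse fibroblast (NIH/3T3) reporter cells with stably integrated Gli1-Luc were treated 24 hr with compound; firefly luciferase luminescence served as the read-out.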

[4] = qHTS assay to identify small molecule antagonists of the sonic hedgehog signaling (Shh) pathway (AID 1259369; calls by dose curve; further: nearly all actives have a fitted effect of over 45% in size)
In short: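 Conditioned medium drives Shh signalling in 3T3Gli1-Luc cells; compounds in DMSO co-applied, 24hr at 37 C, then luciferase luminescence.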

[5] = target: Estrogen receptor beta (Homo sapiens) (UniProt Q92731); experiment: qHTS assay to identify small molecule agonists of the estrogen receptor beta (ER-beta) signaling pathway (AID 1259377; active means well fitted activation curve with a large enough effect in the signal ratio in the repeat runs, not every such curve was filed as active; the % refers to the signal ratio)
Sequence of Estrogen receptor beta (Homo sapiens) (Q92731 whole entry, looked up): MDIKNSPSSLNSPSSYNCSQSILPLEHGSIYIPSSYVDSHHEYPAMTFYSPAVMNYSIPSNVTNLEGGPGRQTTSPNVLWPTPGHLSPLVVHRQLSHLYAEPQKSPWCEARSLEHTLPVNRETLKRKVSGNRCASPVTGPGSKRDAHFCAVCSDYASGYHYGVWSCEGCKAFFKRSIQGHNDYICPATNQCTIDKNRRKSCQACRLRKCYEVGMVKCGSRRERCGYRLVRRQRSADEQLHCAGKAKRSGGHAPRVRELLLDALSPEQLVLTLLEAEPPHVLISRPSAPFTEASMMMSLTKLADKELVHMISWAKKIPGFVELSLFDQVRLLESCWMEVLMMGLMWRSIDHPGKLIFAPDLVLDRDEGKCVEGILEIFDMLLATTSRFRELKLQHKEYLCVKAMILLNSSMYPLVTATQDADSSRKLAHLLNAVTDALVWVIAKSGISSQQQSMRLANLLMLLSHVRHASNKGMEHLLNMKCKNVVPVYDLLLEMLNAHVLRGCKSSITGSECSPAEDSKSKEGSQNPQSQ
In short: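 ER-beta-UAS-bla HEK293T cells in medium with 2% charcoal-stripped FBS were exposed to compounds for 16 h at 37C. Beta-lactamase reporter activity was read as fluorescence after 2 h with LiveBLAzer B/G FRET substrate at room temperature.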

[6] = target: Estrogen receptor beta (Homo sapiens) (UniProt Q92731); experiment: qHTS assay to identify small molecule antagonists of the estrogen receptor beta (ER-beta) signaling pathway (AID 1259378; active means well fitted inhibition curve with a large enough effect in the signal ratio in the repeat runs, not every such curve was filed as active; the % refers to the signal ratio)
In short: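 Antagonist mode: compounds added to beta-lactamase reporter HEK293T ER-beta-UAS cells stimulated with E2 (1nM final), 16 hr at 37C. LiveBLAzer B/G FRET substrate, 2 hours room temperature, fluorescence read-out.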

[7] = qHTS assay to identify small molecule agonists of the androgen receptor (AR) signaling pathway in the presence of an antagonist - cell viability counter screen (AID 1259379);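 further: MDA-kb2 human breast cancer cells carrying an MMTV luciferase reporter; series mostly up to about 92 µM; nearly all actives have a fitted effect of over 25% in size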
In short: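 A CellTiter-Fluor read-out measured viability of MDA-kb2 reporter cells (MMTV promoter with AR and GR response elements). Treatment: nilutamide 3.0uM final with compounds at 15 concentrations, 16 hr, 37C, 0% CO2.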

[8] = qHTS assay to identify small molecule agonists of the estrogen receptor beta (ER-beta) signaling pathway - cell viability counter screen (AID 1259380); further: nearly all actives have a fitted effect of over 30% in size
In short: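 Cells used were ER-beta-UAS-bla HEK293T in medium with 2% charcoal-stripped FBS. They were treated for 16 hr at 37C. Viability came from CellTiter-Glo luminescence.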

[9] = qHTS assay to identify small molecule antagonists of the estrogen receptor beta (ER-beta) signaling pathway - cell viability counter screen (AID 1259382); further: series mostly up to about 92 µM; nearly all actives have a fitted effect of over 55% in size
In short: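 Agonist-stimulated (1nM E2) ER-beta-UAS-bla HEK293T cells are incubated with library compounds for 16 hr at 37C. Cell viability is then assessed in the reporter-assay wells by adding CellTiter-Glo and reading luminescence after 30 min.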

Measured: Potency

COC(=O)/C=C(\C)CCC=C(C)C
inactive: all assays above

CC1=C(O)C(=O)CO1
inactive: all assays above

Cc1cc(C)c(N)c(Cl)c1
inactive: all assays above

CCCCS
inactive: all assays above

C=CCCCCCCCCOC(C)=O
inactive: all assays above

C=COCCCCO
inactive: all assays above

O=C1CC2(CCCC2)CC(=O)N1CCNCC1COc2ccccc2O1 (centres undefined)
inactive: all assays above

CCCOc1ccc(C(=O)OCCN(CC)CC)cc1N
inactive: all assays above

c1coc(Cn2cccc2)c1
inactive: all assays above

O=S(=O)(O)c1cc(I)c(O)c2ncccc12
inactive: all assays above

Cc1cc(O)c(Cl)cc1C
inactive: all assays above

O=S(=O)(O)CC(O)CCl (centres undefined)
inactive: all assays above

C=CCN(CC=C)CC=C
inactive: all assays above

C=CC(=O)OCC[N+](C)(C)C
inactive: all assays above

CC(C)(C)OC=O
inactive: all assays above

CCC(C)SSC(C)CC (centres undefined)
inactive: all assays above

CC(C)(C)c1ccc(N)cc1
inactive: all assays above

CC/C=C/CCCCCCCCCCOC(C)=O
inactive: all assays above

CCC(C)c1nccnc1OC (centres undefined)
inactive: all assays above

CCOC(=O)CN1CCCC1=O
inactive: all assays above

CN1CCN(C(=O)C2CCCCC2)CC1
inactive: all assays above

CN(C)CCc1c[nH]c2ccc(CS(=O)(=O)N3CCCC3)cc12
inactive: all assays above

CCO/C=C1\N=C(c2ccccc2)OC1=O
inactive: all assays above

CC1(C)CC(N)CC(C)(C)N1
inactive: all assays above

Clc1cc(Cl)c(Cl)c(Cl)c1Cl
inactive: all assays above

CC[N+](C)(CC)CC
inactive: all assays above
